# The supplement of paper PMC8728848
# Only a selection was taken, and the strongest signals are over-represented in it overall.
# What was measured:
# Experiment in all cases: glycan array binding signal (z-score within array); higher = stronger binding
# Conditions in all cases: glycan notation: IUPAC condensed, linker removed
# [1] = biological target: GalNAc(b1-3)Gal(a1-4)Gal(b1-4)GlcNAc
# Procedure, shortened: (§1)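 The Consortium for Functional Glycomics database supplied 3228 glycan arrays, of which those lacking an available protein sequence were dropped. The binding signal, a within-array Z-score, was averaged across arrays of the same protein sequence and across linkers. Negative scores can be read as non-binding.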
# [2] = biological target: Glc(a1-4)Glc(a1-4)Glc(a1-4)Glc
# Procedure, shortened: as §1
# [3] = biological target: GlcNAc(b1-2)[GlcNAc(b1-4)]Man(a1-3)[GlcNAc(b1-4)][GlcNAc(b1-2)[GlcNAc(b1-6)]Man(a1-6)]Man(b1-4)GlcNAc(b1-4)[Fuc(a1-6)]GlcNAc
# Procedure, shortened: as §1
# [4] = biological target: GlcNAc(b1-3)Gal(b1-4)GlcNAc(b1-3)Gal(b1-4)GlcNAc(b1-2)[GlcNAc(b1-3)Gal(b1-4)GlcNAc(b1-3)Gal(b1-4)GlcNAc(b1-6)]Man(a1-6)[GlcNAc(b1-3)Gal(b1-4)GlcNAc(b1-3)Gal(b1-4)GlcNAc(b1-2)Man(a1-3)]Man(b1-4)GlcNAc(b1-4)[Fuc(a1-6)]GlcNAc
# Procedure, shortened: as §1
# [5] = biological target: GlcNAc(b1-3)Gal(b1-4)GlcNAc(b1-6)[GlcNAc(b1-3)]Gal(b1-4)GlcNAc
# Procedure, shortened: as §1
# [6] = biological target: Man(a1-3)[Man(a1-6)]Man(a1-6)[Man(a1-3)]Man
# Procedure, shortened: as §1
# [7] = biological target: Man(a1-3)[Man(a1-6)]Man(a1-6)[Man(a1-3)]Man(b1-4)GlcNAc(b1-4)GlcNAc
# Procedure, shortened: as §1
# [8] = biological target: Neu5Ac(a2-3)Gal(b1-3)GlcNAc(b1-4)Gal(b1-4)Glc
# Procedure, shortened: as §1
# [9] = biological target: Neu5Ac(a2-3)Gal(b1-4)Glc
# Procedure, shortened: as §1
# [10] = biological target: Neu5Ac(a2-3)Gal(b1-4)GlcNAc(b1-3)GalNAc
# Procedure, shortened: as §1
# [11] = biological target: Neu5Ac(a2-3)Gal(b1-4)[Fuc(a1-3)]GlcNAc(b1-6)[Gal(b1-3)]GalNAc
# Procedure, shortened: as §1
# [12] = biological target: Neu5Ac(a2-6)Gal(b1-4)GlcNAc(b1-2)Man(a1-3)[Man(a1-6)]Man(b1-4)GlcNAc(b1-4)GlcNAc
# Procedure, shortened: as §1
# [13] = biological target: Neu5Ac(a2-6)Gal(b1-4)GlcNAc(b1-3)Gal(b1-4)GlcNAc(b1-6)[Gal(b1-3)]GalNAc
# Procedure, shortened: as §1
# [14] = biological target: Neu5Ac(a2-6)GalNAc(b1-4)GlcNAc6S
# Procedure, shortened: as §1
# [15] = biological target: Neu5Ac(a2-8)Neu5Ac(a2-8)Neu5Ac
# Procedure, shortened: as §1
# [16] = biological target: Neu5Gc(a2-3)Gal(b1-3)[Fuc(a1-4)]GlcNAc
# Procedure, shortened: as §1
# [17] = biological target: Neu5Gc(a2-3)Gal(b1-4)GlcNAc
# Procedure, shortened: as §1
binder,measurement,setting,value
SBD-G4S3-SBD (protein) MASIPSSASVQLDSYNYDGSTFSGKIYVKNIAYSKKVTVVYADGSDNWNNNGNIIAASFSGPISGSNYEYWTFSASVKGIKEFYIKYEVSGKTYYDNNNSANYQVSTGGGGSGGGGSGGGGSEFASIPSSASVQLDSYNYDGSTFSGKIYVKNIAYSKKVTVVYADGSDNWNNNGNIIAASFSGPISGSNYEYWTFSASVKGIKEFYIKYEVSGKTYYDNNNSANYQVST,glycan array binding signal (z-score),[1],-0.37
same,glycan array binding signal (z-score),[2],5.44
same,glycan array binding signal (z-score),[3],-0.39
same,glycan array binding signal (z-score),[4],-0.26
same,glycan array binding signal (z-score),[5],-0.406
same,glycan array binding signal (z-score),[6],-0.125
same,glycan array binding signal (z-score),[7],-0.351
same,glycan array binding signal (z-score),[8],-0.389
same,glycan array binding signal (z-score),[9],-0.399
same,glycan array binding signal (z-score),[10],-0.327
same,glycan array binding signal (z-score),[11],4.53
same,glycan array binding signal (z-score),[12],0.556
same,glycan array binding signal (z-score),[13],-0.221
same,glycan array binding signal (z-score),[14],-0.365
same,glycan array binding signal (z-score),[15],-0.377
same,glycan array binding signal (z-score),[16],-0.366
same,glycan array binding signal (z-score),[17],-0.326
